Measurements taken from PubChem BioAssay.
Activity calls are given as the source filed them.

Legend:
[1] = biological target: Albumin (Bos taurus) (UniProt P02769); assay: bovine serum albumin binders on microarray, profiling panel, artefact control for SMM control protein annotation, biochemical, small-molecule microarray, Alexa647 label, 635/667 nm fluorescence (AID 1118); details: BSA-A647 binding, fluorescence 635 nm, higher = more signal;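 further: score merges 667 nm emission intensity and signal-to-noise per printed compound spot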
[2] = small-molecule microarray binders of probe aXIP, primary screen, biochemical, NeuroSMM set, 635/667 nm fluorescence (AID 1119); details: higher = more signal, called active from +8 up or from −8 down;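 further: probe is the protein aXip251-270 applied at 1 µg/mL to compound-printed slides; binding of probe to printed compounds measured as 667 nm fluorescence plus signal to noise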
[3] = small-molecule binders of probe aNOTCH3, primary screen, biochemical, small-molecule microarray, 635/667 nm fluorescence (AID 1120); details: higher = more signal;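 further: probe is a biotin-tagged antibody raised against NOTCH3 rather than NOTCH3 protein; score merges spot fluorescence near 667 nm with spot signal to noise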
[4] = small-molecule binders of probe aNOTCH2, primary screen, biochemical, small-molecule microarray, 635/667 nm fluorescence (AID 1121); details: higher = more signal;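 further: score merges feature fluorescence read at 667 nm with its signal to noise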
[5] = biological target: Carbonic anhydrase 2 (Homo sapiens) (UniProt P00918); assay: CAII small-molecule binders, profiling panel, biochemical, small-molecule microarray, Alexa647-labelled CAII (AID 1122); details: CAII-A647 binding fluorescence, higher = more signal
[6] = COS7 lysate on small-molecule microarray, probe aHis, 635 nm (AID 1123); details: COS7 cell lysate, fluorescence, higher = more signal;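 further: z-score combines 667nm fluorescence intensity with signal-to-noise per printed compound spot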
[7] = compound binding in COS7 lysate, probe aLAP1, primary screen, cell lysate, small-molecule microarray (AID 1124); details: probe aLAP1, fluorescence, higher = more signal;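 further: lysate comes from COS7 cells expressing LAP1 and is applied at 0.3 µg/mL; score merges spot fluorescence near 667 nm with signal-to-noise over triplicate slides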
[8] = test system: Sam68 (KHDRBS1); assay: Sam68 small-molecule binders, primary screen, biochemical, small-molecule microarray, 635 nm fluorescence (AID 1125); details: small-molecule microarray binding, higher = more signal;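 further: score merges 667 nm channel intensity with signal to noise over triplicate slides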
[9] = test system: Chordin-like protein 2 (CHRDL2); assay: CHRDL2 small-molecule binders, primary screen, biochemical, small-molecule microarray, 635 nm fluorescence (AID 1126); details: small-molecule microarray binding, fluorescence 635 nm; higher = more signal;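 further: printed compound slides probed with Chrdl2 protein at 4 µg/mL for 1 h at 4 C; score merges 667 nm emission intensity with signal to noise over three replicate slides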
[10] = biological target: Concanavalin-A (Canavalia ensiformis) (UniProt P02866); assay: ConA small-molecule binders, primary screen, artefact control for SMM control protein annotation, biochemical, small-molecule microarray, Alexa647 label, 635 nm (AID 1127); details: ConA-A647 binding fluorescence, higher = more signal;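 further: z combines 667 nm emission intensity with signal-to-noise across three replicate slides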
Chain of Concanavalin-A (Canavalia ensiformis) (P02866 whole entry, looked up): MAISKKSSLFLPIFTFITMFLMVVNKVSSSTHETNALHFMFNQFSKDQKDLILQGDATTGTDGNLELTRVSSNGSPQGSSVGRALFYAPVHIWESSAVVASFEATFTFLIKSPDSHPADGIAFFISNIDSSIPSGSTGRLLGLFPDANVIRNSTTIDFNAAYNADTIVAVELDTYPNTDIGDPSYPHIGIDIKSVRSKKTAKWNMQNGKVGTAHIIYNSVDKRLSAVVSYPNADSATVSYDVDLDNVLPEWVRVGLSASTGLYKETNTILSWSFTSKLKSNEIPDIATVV

Chain of Albumin (Bos taurus) (P02769 whole entry, looked up): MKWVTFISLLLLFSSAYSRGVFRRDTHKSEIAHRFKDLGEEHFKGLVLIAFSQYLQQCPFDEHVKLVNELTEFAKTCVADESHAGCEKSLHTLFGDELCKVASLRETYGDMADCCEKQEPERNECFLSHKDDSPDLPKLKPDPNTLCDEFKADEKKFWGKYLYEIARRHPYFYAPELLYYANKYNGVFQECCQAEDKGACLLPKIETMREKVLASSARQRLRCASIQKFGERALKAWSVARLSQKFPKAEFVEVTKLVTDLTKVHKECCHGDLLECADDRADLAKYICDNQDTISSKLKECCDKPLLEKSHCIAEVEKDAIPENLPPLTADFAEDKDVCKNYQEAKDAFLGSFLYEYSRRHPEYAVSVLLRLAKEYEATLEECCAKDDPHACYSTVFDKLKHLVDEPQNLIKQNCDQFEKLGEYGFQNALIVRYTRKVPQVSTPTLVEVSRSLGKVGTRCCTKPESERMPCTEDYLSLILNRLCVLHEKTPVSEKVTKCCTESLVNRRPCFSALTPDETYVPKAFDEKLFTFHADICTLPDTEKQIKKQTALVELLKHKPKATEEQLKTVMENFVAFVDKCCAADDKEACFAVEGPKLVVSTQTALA

Row | SMILES | composite z-score [1] | composite Z-score [2] | composite z-score [3] | composite z-score [4] | composite z-score [5] | composite z-score [6] | composite z-score [7] | composite z-score [8] | composite z-score [9] | composite z-score [10]
1 | CCCCC(=C=CC[C@@H](O)c1cccc(OCCO)c1)C[C@@H](O)c1ccccn1 | 0.416 | 0.216 (inactive) | -0.0881 | -0.172 | 0.7 | 0.617 | 0.651 | 1.29 | 0.263 | 0.664
2 | COC(=O)[C@@]1(Cc2ccc(OC)cc2)[C@H]2c3cc(C(=O)N4CCCC4)n(CCc4ccc(O)c(O)c4)c3C[C@H]2CN1C(=O)c1ccccc1 | 0.881 | -0.2 (inactive) | 0.144 | 0.336 | 0.79 | 3.42 | 0.932 | -0.0777 | -0.237 | 0.0245
3 | NC(=O)NCC#Cc1ccc2c(c1)[C@]1(C(=O)N2)[C@H](C(=O)O)[C@H]2C(=O)O[C@H](c3ccccc3)[C@H](c3ccccc3)N2[C@@H]1c1ccc(O)cc1 | 0.424 | 0.116 (inactive) | 0.207 | 0.314 | 0.205 | 0.361 | -0.464 | 0.102 | 0.265 | 0.888
4 | COc1ccc([C@H]2OC[C@@H]3CCC(=O)N32)cc1 | 0.626 | 1.42 (inactive) | 0.0948 | -0.161 | 0.286 | -0.215 | 0.552 | 0.382 | 0.504 | 0.3
5 | COc1ccc(C(O)C2C=CC3C(=O)N(C)C(=O)C3N2N(c2ccccc2)c2ccccc2)c2ccccc12 (stereo not given) | -0.111 | 1.39 (inactive) | 0.237 | -0.0017 | 0.677 | -0.198 | 0.976 | -0.481 | 0.776 | 0.369
6 | CN(C)C(=O)[C@]1(Cc2ccccc2)N=C(c2ccc(OCCCO)cc2)O[C@@H]1c1ccccc1N=[N+]=[N-] | 0.784 | 0.431 (inactive) | 0.23 | -0.0145 | 0.782 | 2.12 | 0.764 | 1.32 | -0.199 | 1.1
7 | CCCCN1CC=CC23O[C@@H]4C=CCCOC(=O)C4[C@H]2C(=O)N(CCCCCO)[C@@H]3C1=O (stereo not given in full) | 0.438 | 0.251 (inactive) | -0.297 | -0.132 | 0.861 | -0.0221 | -0.327 | -0.444 | -0.882 | -0.131
8 | CS(=O)(=O)CCOC(=O)C1=CC(CCCO)=CC(c2ccc(CN3CCCC3)cc2)N(Cc2cccc(OC(F)(F)F)c2)C=C1C(=O)OCCS(C)(=O)=O (stereo not given) | 0.0883 | 0.25 (inactive) | 0.111 | -0.0254 | 0.454 | 1.16 | 0.0212 | 1.26 | 0.379 | 0.644
9 | C=CCOC(=O)[C@H]1[C@@H]2C(=O)O[C@@H](c3ccccc3)[C@@H](c3ccccc3)N2[C@@H](c2ccc(OCCOC(=O)[C@@H]3C[C@@H]4C(=O)N5CCC[C@H]5C(=O)N4[C@@H]3c3cccc(OCCO)c3)cc2)[C@]12C(=O)Nc1ccc(I)cc12 | -0.656 | 0.686 (inactive) | 1.12 | 0.117 | 0.269 | 1.15 | 0.322 | 1.29 | 1.18 | 1.14
10 | C[N+](C)(C)CCCCCCNC(=O)[C@H]1C[C@H]2C(=O)N[C@@H](Cc3ccccc3)C(=O)N2[C@H]1c1cccc(OCCO)c1 | -0.174 | 0.35 (inactive) | -0.1 | -0.107 | 0.638 | 2.1 | 0.319 | 0.699 | 1.01 | 0.996
11 | O=C1NC(=O)C2C1C=CC(C(O)C=Cc1ccc([N+](=O)[O-])cc1)N2Nc1ccc(Cl)cc1Cl (stereo not given) | 0.89 | 0.541 (inactive) | 0.405 | 0.39 | 0.76 | 2.07 | 1.01 | 0.756 | 0.397 | 0.76
12 | COc1cc(OC)c(C(O)C2C=CC3C(=O)NC(=O)C3N2Nc2ccccn2)cc1Br (stereo not given) | -0.257 | 0.172 (inactive) | -0.0026 | -0.0598 | 0.819 | 0.973 | 0.487 | 0.755 | 1.02 | 0.747
13 | C=CCOC(=O)[C@H]1[C@@H]2C(=O)O[C@@H](c3ccccc3)[C@@H](c3ccccc3)N2[C@@H](c2ccc(OCCOC(=O)[C@H]3C[C@H]4C(=O)N[C@@H](CCCCN(C)C)C(=O)N4[C@H]3c3cccc(OCCO)c3)cc2)[C@]12C(=O)Nc1ccc(I)cc12 | -0.427 | 0.715 (inactive) | 0.0306 | -0.154 | 0.228 | 0.986 | -0.0143 | 1.3 | 1.39 | 1.12
14 | O=c1cccc(-c2ccccc2Cl)o1 | 0.18 | 0.0241 (inactive) | -0.177 | -0.199 | -0.0836 | -0.011 | -0.235 | 0.102 | 0.0431 | -0.415
15 | C=C(C)[C@@H]1CC=C(C(O)C2C=CC3C(=O)NC(=O)C3N2Nc2ccc(Cl)cc2Cl)CC1 (stereo not given in full) | 1 | 0.114 (inactive) | 0.0221 | 0.0032 | 0.708 | 2 | 0.708 | 1.31 | 0.41 | 1.11
16 | COC(=O)c1c2oc(c1C(=O)OC)C(=O)N[C@@H](C(C)C)Cn1cc(nn1)C1(CCCCC1)NC(=O)N[C@H](CO)CC2 | -0.0901 | -0.203 (inactive) | -0.122 | -0.0761 | 0.828 | 1.18 | -0.0841 | 0.194 | 0.199 | 0.689
17 | O=C1C2C=CC(C(O)C=Cc3ccc([N+](=O)[O-])cc3)N(Nc3ccccc3F)C2C(=O)N1c1ccccc1 (stereo not given) | 0.868 | 0.139 (inactive) | 0.127 | -0.147 | 0.651 | 2.31 | 0.885 | 1.3 | 0.0612 | 1.15
18 | C=CC1c2cc(O)c(OC)cc2CCN1Cc1cccc(OC(F)(F)F)c1 (stereo not given) | 0.971 | 0.625 (inactive) | -0.0596 | -0.16 | 0.893 | 3.33 | 0.754 | 0.909 | 0.44 | 0.462
19 | COc1ccc(C#Cc2ccc3c(c2)[C@]2(C(=O)N3)[C@H](c3ccc(O)cc3)N3[C@H](c4ccccc4)[C@H](c4ccccc4)OC(=O)[C@H]3[C@@H]2C(=O)N2CCc3cc(OC)c(OC)cc3C2)cc1 | 0.719 | 1.39 (inactive) | 0.0196 | -0.12 | 0.459 | 1.33 | 0.326 | 1.31 | 0.356 | 1.12
20 | CC(C)Cc1ccc(CN2CC[C@@H](N)C2)cc1 | -0.275 | -0.536 (inactive) | -0.152 | -0.205 | -0.501 | -0.304 | -0.485 | -1.62 | -0.629 | -0.732
21 | COc1ccc([Si](C)(C)[C@H]2[C@H](CCO)O[C@@]3(C(=O)N(Cc4ccccc4)c4ccc(N5CCCCC5=O)cc43)[C@@H]2C)cc1 | 0.78 | 0.388 (inactive) | -0.0918 | -0.133 | 0.342 | 0.376 | 0.237 | 0.965 | 0.207 | 0.905
22 | [N-]=[N+]=NCc1ccccc1C[C@@]1(C(=O)NCC(O)CO)N=C(c2ccc(OCCCO)cc2)O[C@@H]1c1ccccc1 (stereo not given in full) | 0.992 | -0.191 (inactive) | -0.0077 | 0.0996 | 0.432 | 2.82 | -0.177 | 0.331 | -0.247 | -1.11
23 | O=C1C2C=CC(C(O)c3ccc(-c4ccccc4)s3)N(Nc3ccccc3)C2C(=O)N1c1ccccc1 (stereo not given) | 0.931 | -0.375 (inactive) | 0.24 | 0.0554 | 0.591 | 2.82 | 0.103 | 1.31 | 0.0135 | 0.963
24 | C#CCN(C/C=C/c1ccccc1)[C@H](CO)c1ccccc1 | -0.287 | -0.014 (inactive) | -0.274 | -0.196 | 0.0571 | -0.128 | -0.0886 | -0.142 | -0.0231 | -0.159
25 | COc1ccc([C@H]2C[C@H]3C(Br)=C[C@@]2(CO)C(=O)[C@]32CO2)cc1 | -0.613 | -0.0805 (inactive) | -0.103 | -0.0684 | 0.0574 | -0.128 | 0.289 | -0.318 | 0.282 | 0.178
26 | CCCC[C@H]1C[C@@H]1[C@@H]1N(P(=O)(c2ccccc2)c2ccccc2)C[C@@](O)(c2ccccc2)CC12CC2 | 0.951 | 0.863 (inactive) | 0.169 | 0.0525 | 0.374 | 2.28 | 0.473 | 0.944 | -1.95 | 0.499
27 | CC(c1ccccc1)C(O)C1C=CC2C(=O)N(c3ccccc3)C(=O)C2N1Nc1ccccc1 (stereo not given) | 1.01 | 0.304 (inactive) | 0.298 | -0.112 | 0.493 | 3.12 | 0.426 | 1.34 | -0.298 | 1.11
28 | CCOC(=O)C[C@H]1[C@H](OC(=O)c2ccc(-c3ccccc3)cc2)[C@@H](NC(=O)c2ccccc2)c2cc(OCCCO)ccc2N1C(=O)Cc1ccc(OC)cc1 | 0.372 | -0.316 (inactive) | -0.0077 | -0.0664 | -0.0275 | 0.368 | 0.311 | -0.254 | -0.399 | -0.769
